What all share (design): scale not given: direction of the effect not stated beside the values
Assay [1] addresses Protein translocase subunit SecA (Escherichia coli (strain K12)) (UniProt P10408). The assay is described as follows: Assay to Identify E. coli SecA ATPase Inhibitors. In kind it is functional. As to conditions: 30 µM.
For assay [2], the target named is T1, Ubiquitin-activating enzyme e1, putative (Leishmania donovani (strain BPK282A1)) (UniProt E9BSI1).
T1 sequence (whole entry): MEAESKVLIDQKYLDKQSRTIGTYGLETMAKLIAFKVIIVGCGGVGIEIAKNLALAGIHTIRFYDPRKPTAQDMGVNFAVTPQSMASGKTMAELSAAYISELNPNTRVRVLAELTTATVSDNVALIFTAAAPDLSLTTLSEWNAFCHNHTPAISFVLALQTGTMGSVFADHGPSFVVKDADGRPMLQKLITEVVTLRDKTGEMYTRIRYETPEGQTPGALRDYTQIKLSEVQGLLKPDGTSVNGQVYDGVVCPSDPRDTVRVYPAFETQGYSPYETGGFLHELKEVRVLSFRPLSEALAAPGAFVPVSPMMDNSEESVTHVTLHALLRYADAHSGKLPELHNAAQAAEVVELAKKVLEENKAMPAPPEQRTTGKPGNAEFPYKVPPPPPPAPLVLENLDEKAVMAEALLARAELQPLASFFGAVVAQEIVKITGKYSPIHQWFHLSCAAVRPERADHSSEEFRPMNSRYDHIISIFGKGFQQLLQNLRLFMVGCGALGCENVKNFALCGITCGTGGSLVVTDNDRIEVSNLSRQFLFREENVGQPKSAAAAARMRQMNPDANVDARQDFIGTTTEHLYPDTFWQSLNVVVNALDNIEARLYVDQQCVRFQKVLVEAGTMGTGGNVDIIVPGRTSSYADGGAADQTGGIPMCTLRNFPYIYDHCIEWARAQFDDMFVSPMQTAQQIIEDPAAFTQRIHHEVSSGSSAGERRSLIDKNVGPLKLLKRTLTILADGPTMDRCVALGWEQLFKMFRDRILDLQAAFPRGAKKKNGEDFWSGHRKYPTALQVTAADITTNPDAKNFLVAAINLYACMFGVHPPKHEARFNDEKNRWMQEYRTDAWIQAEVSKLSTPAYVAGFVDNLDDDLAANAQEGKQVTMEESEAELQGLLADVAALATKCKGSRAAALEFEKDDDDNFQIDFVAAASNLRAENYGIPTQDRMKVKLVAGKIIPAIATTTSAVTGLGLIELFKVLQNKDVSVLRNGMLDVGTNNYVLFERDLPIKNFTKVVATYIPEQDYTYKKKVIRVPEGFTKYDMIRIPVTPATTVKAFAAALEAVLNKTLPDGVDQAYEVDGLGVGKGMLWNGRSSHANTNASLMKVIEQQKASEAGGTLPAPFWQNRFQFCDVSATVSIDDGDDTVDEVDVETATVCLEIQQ
The assay is described as follows: Leishmania donovani Ubiquitin Activating Enzyme (LdE1). In kind it is functional. As to conditions: 30 µM.

The target in assay [3] is AMP-activated protein kinase, AMPK (Homo sapiens) (UniProt P54646+O43741+P54619+Q9UGJ0+Q9Y478+Q13131+Q9UGI9). The assay is described as follows: AMP-dependent Kinase enzyme assay. An in vitro enzyme assay that detects ADP turnover that is directly proportional to AMPK activity. This uses naive AMPK that is activated during the assay with MK-8722. In kind it is functional. As to conditions: 30 µM.

Assay [4] concerns the target Sialic acid-binding Ig-like lectin 9 (Homo sapiens) (UniProt Q9Y336). The experiment in a line: Hs-Siglec9 ALPHAscreen SOP 20170721. As to conditions: 10 µM. (In general: In Alpha technology, singlet oxygen from a donor bead excites a nearby acceptor bead.)
The subject of the next assay is Trypanosoma cruzi. The experiment in a line: Trypanosoma cruzi phosphomannomutase and mannose-1-phosphate guanylyltransferase assay. In kind it is functional. As to conditions: 10 µM.
Assay [5] concerns the target T2, Arginase-2, mitochondrial (Homo sapiens) (UniProt P78540).
T2 sequence (whole entry): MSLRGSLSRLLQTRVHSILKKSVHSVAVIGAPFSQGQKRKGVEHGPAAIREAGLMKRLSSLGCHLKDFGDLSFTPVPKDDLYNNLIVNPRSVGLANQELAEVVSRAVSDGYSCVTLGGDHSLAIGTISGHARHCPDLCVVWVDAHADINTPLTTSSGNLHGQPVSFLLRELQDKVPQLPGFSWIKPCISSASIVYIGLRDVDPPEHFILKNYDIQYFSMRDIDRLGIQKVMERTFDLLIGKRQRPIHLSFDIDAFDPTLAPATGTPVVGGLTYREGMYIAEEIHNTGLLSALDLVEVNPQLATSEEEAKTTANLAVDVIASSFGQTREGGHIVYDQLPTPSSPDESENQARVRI
The experiment in a line: in vitro enzyme assay to detect the production of urea directly proportional to the activity of Arginase II. Note: in the data most compounds retested in dose-response had high values. In kind it is functional. As to conditions: 33.3 µM.

The target of assay [6] is T3, Proteasome subunit beta (Trypanosoma cruzi) (UniProt O96673).
T3 sequence (whole entry): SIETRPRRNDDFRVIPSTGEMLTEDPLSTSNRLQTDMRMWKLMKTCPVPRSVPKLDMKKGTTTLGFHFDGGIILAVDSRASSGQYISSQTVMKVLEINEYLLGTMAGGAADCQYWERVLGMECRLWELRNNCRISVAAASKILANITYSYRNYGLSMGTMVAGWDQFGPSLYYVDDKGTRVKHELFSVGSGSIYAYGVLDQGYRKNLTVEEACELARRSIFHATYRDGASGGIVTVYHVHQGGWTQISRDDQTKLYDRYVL
The assay is described as follows: Trypanosoma cruzi proteasome chymotrypsin-like activity (TcProtChymo) assay. Note: in the data most compounds retested in dose-response had high values. In kind it is functional. As to conditions: 9.37 µM.

For a further assay, the species on record is Homo sapiens. The assay is described as follows: To identify inhibition of the IFN signalling (Jak-Stat) pathway via expression of an eGFP reporter gene under the control of an IFN-stimulated response element (ISRE) containing MxA promoter. The assay is classed as functional. As to conditions: 30 µM. (In general: Reporter assays use an easily measured gene product as a stand-in for the process of interest.)

For assay [7], the target named is T4, Tyrosyl-tRNA synthetase, putative (Trypanosoma cruzi (strain CL Brener)) (UniProt Q4DSP6).
T4 sequence (whole entry): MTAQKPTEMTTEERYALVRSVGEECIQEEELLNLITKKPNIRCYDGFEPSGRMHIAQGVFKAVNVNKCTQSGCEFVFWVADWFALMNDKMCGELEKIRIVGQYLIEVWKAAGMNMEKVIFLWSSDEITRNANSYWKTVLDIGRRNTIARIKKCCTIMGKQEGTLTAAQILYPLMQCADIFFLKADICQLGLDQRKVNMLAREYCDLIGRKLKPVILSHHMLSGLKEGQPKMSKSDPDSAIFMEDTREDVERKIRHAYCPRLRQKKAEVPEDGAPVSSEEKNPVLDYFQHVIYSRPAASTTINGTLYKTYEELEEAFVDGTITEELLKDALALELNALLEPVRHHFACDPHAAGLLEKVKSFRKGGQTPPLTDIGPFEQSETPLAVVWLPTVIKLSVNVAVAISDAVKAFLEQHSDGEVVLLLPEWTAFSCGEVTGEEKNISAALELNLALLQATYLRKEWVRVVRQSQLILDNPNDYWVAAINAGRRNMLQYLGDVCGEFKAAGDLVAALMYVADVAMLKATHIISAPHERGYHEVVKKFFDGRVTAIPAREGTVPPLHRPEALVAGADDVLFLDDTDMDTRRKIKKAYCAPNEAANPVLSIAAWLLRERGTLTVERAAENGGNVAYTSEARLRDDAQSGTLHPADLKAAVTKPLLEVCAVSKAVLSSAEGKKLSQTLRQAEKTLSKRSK
The experiment in a line: Trypanosoma cruzi tyrosyl tRNA synthetase (TcYRS) _High Tyrosine SOP. Note: in the data most compounds retested in dose-response had high values. In kind it is functional. As to conditions: 30 µM.

For assay [8], the target named is T4, Tyrosyl-tRNA synthetase, putative (Trypanosoma cruzi (strain CL Brener)). The experiment in a line: Trypanosoma cruzi tyrosyl tRNA synthetase (TcYRS) SOP. The assay is classed as functional. As to conditions: 30 µM.
Assay [9] concerns the target Chromo domain-containing protein 1 (Saccharomyces cerevisiae (strain ATCC 204508 / S288c) (Baker's yeast)) (UniProt P32657). The assay is described as follows: ScCHD-1 Enzyme Inhibition Assay. Note: in the data most compounds retested in dose-response had high values. In kind it is functional. As to conditions: 30 µM.

For some of these results: Entries with a potency or affinity are not part of this list.

Protein translocase subunit SecA (Escherichia coli (strain K12)), sequence (P10408 whole entry): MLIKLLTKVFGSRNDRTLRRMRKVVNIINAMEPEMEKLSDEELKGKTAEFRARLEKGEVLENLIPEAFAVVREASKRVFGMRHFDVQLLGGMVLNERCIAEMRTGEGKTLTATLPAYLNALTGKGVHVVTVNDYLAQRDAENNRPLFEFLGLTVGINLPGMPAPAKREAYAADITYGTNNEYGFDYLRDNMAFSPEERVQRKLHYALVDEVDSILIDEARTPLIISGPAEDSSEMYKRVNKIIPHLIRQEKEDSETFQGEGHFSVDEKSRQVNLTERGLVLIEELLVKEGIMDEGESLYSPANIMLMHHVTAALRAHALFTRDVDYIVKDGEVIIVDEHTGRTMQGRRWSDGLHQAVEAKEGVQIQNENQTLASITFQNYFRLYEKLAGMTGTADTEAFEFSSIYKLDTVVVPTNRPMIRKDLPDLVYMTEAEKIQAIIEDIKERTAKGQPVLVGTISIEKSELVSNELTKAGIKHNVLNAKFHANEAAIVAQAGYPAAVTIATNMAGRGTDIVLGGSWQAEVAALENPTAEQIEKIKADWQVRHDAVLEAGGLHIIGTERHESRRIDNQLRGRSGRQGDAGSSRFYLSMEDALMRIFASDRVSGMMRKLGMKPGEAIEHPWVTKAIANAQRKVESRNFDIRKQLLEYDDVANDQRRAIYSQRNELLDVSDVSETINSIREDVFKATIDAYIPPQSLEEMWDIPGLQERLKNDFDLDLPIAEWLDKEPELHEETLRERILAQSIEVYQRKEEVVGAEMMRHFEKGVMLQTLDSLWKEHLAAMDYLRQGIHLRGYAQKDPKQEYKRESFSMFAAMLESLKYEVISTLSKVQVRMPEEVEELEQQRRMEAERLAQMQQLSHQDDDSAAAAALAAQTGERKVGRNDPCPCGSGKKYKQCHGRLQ
Chromo domain-containing protein 1 (Saccharomyces cerevisiae (strain ATCC 204508 / S288c) (Baker's yeast)), sequence (P32657 whole entry, the tested form may be a part): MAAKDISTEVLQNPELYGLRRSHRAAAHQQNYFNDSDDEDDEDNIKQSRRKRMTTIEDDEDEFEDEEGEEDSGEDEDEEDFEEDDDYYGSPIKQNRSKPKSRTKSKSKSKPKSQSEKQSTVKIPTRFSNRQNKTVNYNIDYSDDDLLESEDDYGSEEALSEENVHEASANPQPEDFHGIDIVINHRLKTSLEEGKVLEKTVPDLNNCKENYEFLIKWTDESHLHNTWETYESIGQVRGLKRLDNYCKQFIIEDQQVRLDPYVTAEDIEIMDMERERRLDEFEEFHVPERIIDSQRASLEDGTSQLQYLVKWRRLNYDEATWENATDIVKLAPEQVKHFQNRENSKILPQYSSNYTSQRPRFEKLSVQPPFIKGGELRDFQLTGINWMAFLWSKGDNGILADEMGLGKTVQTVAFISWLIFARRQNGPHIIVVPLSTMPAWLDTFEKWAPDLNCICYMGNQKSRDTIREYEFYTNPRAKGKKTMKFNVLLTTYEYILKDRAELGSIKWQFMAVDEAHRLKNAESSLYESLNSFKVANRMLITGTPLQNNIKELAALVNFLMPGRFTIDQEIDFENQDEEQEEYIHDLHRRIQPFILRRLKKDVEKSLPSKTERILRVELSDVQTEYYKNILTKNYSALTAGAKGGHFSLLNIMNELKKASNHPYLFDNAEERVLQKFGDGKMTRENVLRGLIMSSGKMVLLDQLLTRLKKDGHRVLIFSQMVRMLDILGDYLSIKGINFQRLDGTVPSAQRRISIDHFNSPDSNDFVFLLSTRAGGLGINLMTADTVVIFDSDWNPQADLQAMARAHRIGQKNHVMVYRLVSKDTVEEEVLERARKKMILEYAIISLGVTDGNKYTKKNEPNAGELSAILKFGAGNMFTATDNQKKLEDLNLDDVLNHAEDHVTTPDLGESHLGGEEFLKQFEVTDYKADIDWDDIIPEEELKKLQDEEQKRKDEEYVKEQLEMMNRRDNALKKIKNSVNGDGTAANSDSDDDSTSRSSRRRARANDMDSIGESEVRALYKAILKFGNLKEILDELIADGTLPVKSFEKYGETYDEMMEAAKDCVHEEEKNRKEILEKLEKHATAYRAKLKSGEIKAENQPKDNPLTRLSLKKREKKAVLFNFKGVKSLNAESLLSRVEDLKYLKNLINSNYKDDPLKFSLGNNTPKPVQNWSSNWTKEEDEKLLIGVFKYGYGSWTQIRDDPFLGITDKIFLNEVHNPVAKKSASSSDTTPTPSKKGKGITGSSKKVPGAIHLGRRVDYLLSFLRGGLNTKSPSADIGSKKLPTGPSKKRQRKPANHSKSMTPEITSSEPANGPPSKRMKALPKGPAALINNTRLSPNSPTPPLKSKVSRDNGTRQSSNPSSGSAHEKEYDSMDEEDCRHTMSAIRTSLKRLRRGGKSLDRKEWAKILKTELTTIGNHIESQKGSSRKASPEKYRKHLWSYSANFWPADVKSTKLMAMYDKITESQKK
Sialic acid-binding Ig-like lectin 9 (Homo sapiens), sequence (Q9Y336 whole entry): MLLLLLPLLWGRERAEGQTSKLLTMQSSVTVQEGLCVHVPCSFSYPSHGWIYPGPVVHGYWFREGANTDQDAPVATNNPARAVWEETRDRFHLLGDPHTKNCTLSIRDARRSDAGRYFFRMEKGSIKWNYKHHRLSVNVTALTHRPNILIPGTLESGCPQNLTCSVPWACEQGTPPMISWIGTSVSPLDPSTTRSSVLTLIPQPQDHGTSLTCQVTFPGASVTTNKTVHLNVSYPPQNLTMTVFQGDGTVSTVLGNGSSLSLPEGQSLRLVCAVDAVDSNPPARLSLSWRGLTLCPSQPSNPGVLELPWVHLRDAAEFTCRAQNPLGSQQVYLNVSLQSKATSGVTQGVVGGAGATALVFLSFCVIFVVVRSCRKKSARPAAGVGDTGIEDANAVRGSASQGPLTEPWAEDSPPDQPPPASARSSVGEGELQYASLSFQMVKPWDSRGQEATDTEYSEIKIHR

Take `Cc1ccc(-c2noc(CN3CCOC(CN(C)C)C3)n2)cc1F` (stereo unspecified): the Percent Effect in [1] is -2.58%; in assay [2], -8.11%; in assay [3], -2.88%; in [4] it was 2.97%; in the assay on Trypanosoma cruzi it was -3.99%; in assay [5], -4.25%. Besides, the Percent Effect is -0.539% in assay [6]; 20.6% in the assay listed under Homo sapiens; 1.98% in [7]; -1.22% in assay [8]; 2.19% in assay [9].

For the compound `CN(C)S(=O)(=O)N1CCC[C@]2(C[C@@H](Oc3ccccn3)CO2)C1`, the Percent Effect in assay [1] is -0.984%; in assay [2], 7.79%; in assay [3], 2.82%; in [4] it was 5.42%; in the assay on Trypanosoma cruzi it was -4.63%; in assay [5], -5.81%. The Percent Effect in assay [6] was 9.75%; in the assay listed under Homo sapiens it was 5%; in [7], -1.06%; in assay [8], 6.41%; in assay [9], -6.01%.

As to `O=C1CC(c2cccc(O)c2)c2c(c(C(=O)O)cn2-c2ccccc2)N1` (stereo unspecified), the Percent Effect in assay [1] is -3.46%; in assay [2], 1.33%; in [3], -385%; in [4], 1.46%; in the assay on Trypanosoma cruzi, -3.34%; in [5], -5.81%. The Percent Effect in [6] was 14.6%; in the assay listed under Homo sapiens it was 7.35%; in assay [7], 0%; in assay [8], -5.13%; in assay [9], -11.7%.

For the compound `Cc1ccc(CNCC2CCc3nnc(C(C)C)n3C2)s1` (stereo unspecified), the Percent Effect in [1] was -1.99%; in [2] it was -1.39%; in assay [3] it was -8.87%; in [4], -3.91%; with Trypanosoma cruzi it was -1.46%; in assay [5] it was -3.97%. Moreover, the Percent Effect in assay [6] was 4.56%; in the assay listed under Homo sapiens, -6.98%; in assay [7], 1.05%; in [8] it was 0%; in [9], -1.15%.

For the compound `Cc1cc(C(=O)N2CC[C@@H]3CN(S(C)(=O)=O)CCO[C@@H]3C2)c(C)o1`, the Percent Effect in assay [1] is -2.68%; in assay [2], 13.5%; in [3], 1.13%; in assay [4], -7.58%; with Trypanosoma cruzi, -3.62%; in assay [5], 2.87%. Besides, the Percent Effect in [6] is 25.6%; in the assay listed under Homo sapiens it was -7.91%; in assay [7] it was 4.32%; in [8], 15.4%; in assay [9], -2.64%.

As for `Cc1ccc(CNC(=O)NCc2cccnc2N(C)C)s1`, the Percent Effect in [1] was -4.97%; in assay [2], 15.6%; in [3], 7.34%; in [4], 4.07%; with Trypanosoma cruzi, -4.68%; in assay [5] it was -3.2%. Besides, the Percent Effect in [6] was 1.35%; in the assay listed under Homo sapiens, 19.1%; in assay [7] it was 8.74%; in [8] it was 12.2%; in [9] it was -5.69%.

Regarding `Cc1nc(C)n(CC2CCCN(CCC(=O)N3CCCCC3)C2)n1` (stereo unspecified), the Percent Effect in [1] was -1.52%; in [2] it was -2.6%; in assay [3], 7.57%; in assay [4], -4.47%; in the assay on Trypanosoma cruzi, -4.21%; in assay [5], 5.26%. In addition, the Percent Effect was -0.566% in [6]; 20.7% in the assay filed under Homo sapiens; 0% in [7]; 0% in assay [8]; 4.58% in assay [9].

Take `O=C(c1ccoc1)N1CCCn2cnc(COCC3CC3)c2C1`: the Percent Effect is -3.46% in [1]; 13.5% in assay [2]; 6.15% in assay [3]; -4.88% in assay [4]; 1.07% with Trypanosoma cruzi; 9.24% in [5]. The Percent Effect in assay [6] was 22.1%; in the assay listed under Homo sapiens it was 0.302%; in assay [7] it was 2.16%; in [8], 15.4%; in assay [9], -0.464%.

Take `CC(C)CN1CCCn2nc(CNC(=O)c3cccnc3O)cc2C1`: the Percent Effect is -5.79% in [1]; 21.3% in assay [2]; -6.62% in assay [3]; 22.5% in assay [4]; 6.52% in the assay with Trypanosoma cruzi; 5.73% in assay [5]. The Percent Effect is 13.2% in assay [6]; 13.9% in the assay listed under Homo sapiens; 6.01% in [7]; 18.5% in assay [8]; -7.12% in [9].

As for `CN1CCCC(Cc2cncc(C(=O)NCC3CC3)c2)C1` (stereo unspecified), the Percent Effect in assay [1] was -4.88%; in assay [2], 1.35%; in [3] it was 8.98%; in [4], 0.654%; with Trypanosoma cruzi it was 0.79%; in assay [5], -2.09%. Besides, the Percent Effect in assay [6] was 4.68%; in the assay filed under Homo sapiens, 7.04%; in assay [7], 5.38%; in [8], 11.7%; in assay [9], -7.98%.

Turning to `O=C(O)CCc1cc2n(n1)CCCN(C(=O)c1ccc3cc[nH]c3c1)C2`, the Percent Effect is -2.97% in [1]; 16.2% in assay [2]; -5.19% in assay [3]; 10.7% in [4]; 4.05% in the assay with Trypanosoma cruzi; 10.5% in assay [5]. The Percent Effect in [6] is 11.9%; in the assay filed under Homo sapiens, -2.64%; in [7] it was 7.94%; in [8], 17.1%; in [9], -3.38%.

These data come from ChEMBL document CHEMBL3988442, “University of Dundee, Small-Polar-MMV Screening Library” (2021).
